Consider 19 molecules from ChEMBL document CHEMBL3988442, “University of Dundee, Small-Polar-MMV Screening Library” (2021).

The target of the assay is T1, Arginase-2, mitochondrial (Homo sapiens) (UniProt P78540).
T1 sequence (whole entry): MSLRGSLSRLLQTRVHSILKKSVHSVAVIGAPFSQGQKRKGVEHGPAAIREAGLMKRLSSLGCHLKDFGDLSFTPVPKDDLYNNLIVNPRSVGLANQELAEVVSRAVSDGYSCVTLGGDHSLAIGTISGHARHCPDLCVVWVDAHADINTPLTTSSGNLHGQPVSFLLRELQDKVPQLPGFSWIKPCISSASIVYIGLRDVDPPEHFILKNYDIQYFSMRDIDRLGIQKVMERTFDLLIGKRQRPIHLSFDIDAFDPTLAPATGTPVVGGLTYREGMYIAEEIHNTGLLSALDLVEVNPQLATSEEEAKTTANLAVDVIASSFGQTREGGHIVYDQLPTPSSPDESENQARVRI
The assay can be described thus: in vitro enzyme assay to detect the production of urea directly proportional to the activity of Arginase II. Type of assay: functional. The settings on record: 30 µM. The arrangement: scale not given: in the data most compounds retested in dose-response had high values.
For `Cc1ncsc1C(=O)N1CCCC(c2nccn2Cc2cscn2)C1` (centres undefined), the Percent Effect was determined as 10.3%.
In the case of `Cc1nn(CCO)c(C)c1CNC1CCc2c(F)cccc21` (centres undefined), the Percent Effect was 5.95%.
Take `COc1ccccc1Oc1ncccc1CNC(=O)[C@H](N)CC(C)(C)C`: the Percent Effect was 10.3%.
With `NC(=O)CCCNC(=O)c1cc(Br)c2c(c1)OCCO2`, the Percent Effect came out at 3.78%.
In the case of `CCC(C(=O)NCc1ccccn1)N(c1cccc(C)c1)S(C)(=O)=O` (centres undefined), the Percent Effect amounted to 9.19%.
In the case of `Cc1cccc(C(=O)N2CCCC(c3nccn3Cc3cscn3)C2)n1` (centres undefined) it was 9.19%.
Under `Cc1nnsc1C(=O)N1CCCC(c2nccn2Cc2cscn2)C1` (centres undefined) stands -2.7%; under `O=c1[nH]c2c(c(=O)n1C1CCCCC1)CCC2NCc1ccccc1` (centres undefined), 9.19%.
Under `COc1ccc2c(c1)OCC(CNC(=O)c1cc(C(C)C)on1)C2` (centres undefined) stands 2.7%; under `CN(Cc1ccco1)[C@@H]1CN(CC2CCOCC2)C[C@@H]2CCCO[C@@H]21`, 7.03%.
For `Fc1ccc(CNCc2nnc3n2CC(C(F)(F)F)CC3)cc1` (centres undefined), the Percent Effect is -13.5%.
With `COc1cc(C(=O)N(CCC#N)Cc2ccccn2)ccc1C`, the Percent Effect worked out at 2.7%.
For `COc1ccc(-c2nc(CN3CC(n4cccn4)C3)no2)cc1`, the Percent Effect came to 0.54%.
In the case of `Cc1cccc(NC2CCc3c2[nH]c(=O)n(C2CCCCC2)c3=O)c1C` (centres undefined), the Percent Effect was -0.54%.
Under `CCOCCCNC(=O)c1cc(Br)c2c(c1)OCCO2` stands 0.54%.
Turning to `CN(Cc1cccnc1)C1CC2(CCN(Cc3ccccn3)CC2)C1`, the Percent Effect stood at 2.7%.
In the case of `COc1ccc2c(c1)OCC(CNC(=O)c1cc[nH]c1C)C2` (centres undefined) it was 8.11%.
As to `COCc1csc(NC(=O)N2CCC(Cc3cnn(C)c3)C2)n1` (centres undefined), the Percent Effect came to 2.7%.
Under `CN(Cc1ccco1)[C@@H]1CN(Cc2cnn(C)c2)[C@@H]2CCCO[C@H]12` stands 2.7%.
